Inconclusive results are not listed. Entries that show only a call come without a potency. The source made the active and inactive calls. The call rests on the fitted dose curve.
Assay: qHTS for Inhibitors of Cell Surface uPA Generation: Wild-type Protective Antigen (WT-PrAg) Counterscreen for Cherry-picked Compounds
Conditions: cells, WT protective antigen toxicity counterscreen; series mostly up to 115 µM
With `COc1cccc(NC(=S)NCc2ccc3c(c2)cc(C)n3C)c1` the Potency was “inactive”.
In the case of `CN(CCO)c1ccc(C(C(=O)c2ccccc2)c2ccc(N(C)CCO)cc2)cc1`, the Potency is reported as “inactive”.
For `Cc1[nH]c(=O)[nH]c(=O)c1S(=O)(=O)N1CCCc2ccccc21`, the Potency was “inactive”.
In the case of `COc1ccccc1N=Nc1c(C)[nH]n(-c2ccccc2)c1=O`, the Potency is reported as “inactive”.
With `COc1ccccc1NNC(=O)C(O)(c1ccccc1OC)c1ccccc1OC` the Potency was “inactive”.
In the case of `CC(C)C1Oc2ccccc2N(CC(=O)NC2CCCCC2)C1=O` (stereo not drawn), the Potency is reported as 36.9 µM (active).
In the case of `Cc1cc(=O)[nH]c(=S)[nH]1`, the Potency is reported as “inactive”.
For `Cc1ncc(CN2CCCC(C(=O)c3cccc(OC(C)C)c3)C2)s1` (stereo not drawn), the Potency was “inactive”.
With `COc1ccc(C(=O)c2sc(Nc3ccccc3)nc2N)cc1` the Potency was “inactive”.
In the case of `O=C(NCC1CCCO1)c1c(O)c2cccc3c2n(c1=O)CCC3` (stereo not drawn), the Potency is reported as “inactive”.
For `COC(=O)c1ccc(CN2CCCC(CNC(=O)Cc3ccc(OC)cc3)C2)cc1` (stereo not drawn), the Potency was “inactive”.
In the case of `CCOC(=O)C1=C(C)N(Cc2ccccc2)C(=O)NC1c1ccc(OC)cc1` (stereo not drawn), the Potency is reported as “inactive”.
In the case of `CCC(COC)NC(=O)CCc1nnc(Cc2c[nH]c3ccccc23)o1` (stereo not drawn), the Potency is reported as “inactive”.
In the case of `CCCCCN(C(=O)CCC(=O)OCCOc1cccc(Cl)c1)c1c(N)n(CCCC)c(=O)[nH]c1=O`, the Potency is reported as “inactive”.
For `COc1ccccc1-c1ccc(SCC(=O)NCCc2ccccc2)nn1`, the Potency was “inactive”.
For `COc1cc(NC(=O)CSc2nnc3ccc(-c4ccncc4)nn23)cc(OC)c1`, the Potency was “inactive”.
For `Clc1ccccc1N1CCN(c2ncnc3nc[nH]c23)CC1`, the Potency was “inactive”.
In the case of `O=C1CCCC/C1=C\Nc1ccc(S(=O)(=O)Nc2cnc3ccccc3n2)cc1`, the Potency is reported as “inactive”.

Source: PubChem BioAssay AID720518 (National Center for Advancing Translational Sciences (NCATS), 2013)
Potency means the concentration at half of the fitted maximal effect.
